# PubChem BioAssay AID1159580 (chemical genetic matrix, 2015)
# Screen size: about 5,500 compounds; about 2,000 (36%) were called active. Inconclusive results (about 18%) are left out. The list shows a part of the results. Values without a mark were called inactive. Cut-off read from the data, not from the text of the source: active = normalized growth mostly below about 0.91 (no sharp cut-off); inconclusive = no clear call, values can overlap the other calls; inactive = mostly above about 0.92.
# Assay: chemical genetic growth profiling, strain panel (AID 1159580);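 note: tested at 20 µM; growth read once vehicle control cultures reached saturation at 30 °C; 1 = growth at the plate median or of vehicle wells; lower values mean less growth of the strain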
# Conditions: growth OD
# [1] = S. cerevisiae deletion strains, locus YDL101C, strain DUN1, stronger effect = lower value
# [2] = S. cerevisiae deletion strains, locus YHR030C, strain SLT2, stronger effect = lower value
smiles,measurement,setting,value
N/C(=N/OCc1c(F)cccc1Cl)c1ccc(Cl)cc1,normalized growth,"S. cerevisiae deletion strains, locus YAR019C, strain CDC15, stronger effect = lower value",0.914
same,normalized growth,"S. cerevisiae deletion strains, locus YBL105C, strain PKC1, stronger effect = lower value",0.922
same,normalized growth,"S. cerevisiae deletion strains, locus YBR135W, strain CKS1, stronger effect = lower value",0.929
same,normalized growth,"S. cerevisiae deletion strains, locus YBR136W, strain MEC1, stronger effect = lower value",0.92
same,normalized growth,"S. cerevisiae deletion strains, locus YBR160W, strain CDC28, stronger effect = lower value",0.932
same,normalized growth,"S. cerevisiae deletion strains, locus YDL017W, strain CDC7, stronger effect = lower value",0.921
same,normalized growth,"S. cerevisiae deletion strains, locus YDL028C, strain MPS1, stronger effect = lower value",0.93
same,normalized growth,[1],0.921
same,normalized growth,"S. cerevisiae deletion strains, locus YDL108W, strain KIN28, stronger effect = lower value",0.922
same,normalized growth,"S. cerevisiae deletion strains, locus YDL132W, strain cdc53, stronger effect = lower value",0.95
same,normalized growth,"S. cerevisiae deletion strains, locus YDL214C, strain PRR2, stronger effect = lower value",0.91
same,normalized growth,"S. cerevisiae deletion strains, locus YDR052C, strain DBF4, stronger effect = lower value",0.941
same,normalized growth,"S. cerevisiae deletion strains, locus YDR054C, strain cdc34, stronger effect = lower value",0.905
same,normalized growth,"S. cerevisiae deletion strains, locus YDR226W, strain ADK1, stronger effect = lower value",0.905
same,normalized growth,"S. cerevisiae deletion strains, locus YDR477W, strain SNF1, stronger effect = lower value",0.92
same,normalized growth,"S. cerevisiae deletion strains, locus YER123W, strain YCK3, stronger effect = lower value",0.934
same,normalized growth,"S. cerevisiae deletion strains, locus YER133W, strain GLC7, stronger effect = lower value",0.912
same,normalized growth,"S. cerevisiae deletion strains, locus YFL009W, strain cdc4, stronger effect = lower value",0.913
same,normalized growth,"S. cerevisiae deletion strains, locus YFL029C, strain CAK1, stronger effect = lower value",0.922
same,normalized growth,"S. cerevisiae deletion strains, locus YFR003C, strain YPI1, stronger effect = lower value",0.924
same,normalized growth,"S. cerevisiae deletion strains, locus YFR019W, strain FAB1, stronger effect = lower value",0.914
same,normalized growth,"S. cerevisiae deletion strains, locus YFR028C, strain CDC14, stronger effect = lower value",0.94
same,normalized growth,"S. cerevisiae deletion strains, locus YGR040W, strain KSS1, stronger effect = lower value",0.919
same,normalized growth,"S. cerevisiae deletion strains, locus YGR052W, strain FMP48, stronger effect = lower value",0.925
same,normalized growth,"S. cerevisiae deletion strains, locus YGR092W, strain DBF2, stronger effect = lower value",0.824
same,normalized growth,[2],0.721 (active)
same,normalized growth,"S. cerevisiae deletion strains, locus YHR079C, strain IRE1, stronger effect = lower value",0.326 (active)
same,normalized growth,"S. cerevisiae deletion strains, locus YHR082C, strain KSP1, stronger effect = lower value",0.974
same,normalized growth,"S. cerevisiae deletion strains, locus YHR205W, strain SCH9, stronger effect = lower value",0.765
same,normalized growth,"S. cerevisiae deletion strains, locus YIL147C, strain SLN1, stronger effect = lower value",0.916
same,normalized growth,"S. cerevisiae deletion strains, locus YJL095W, strain BCK1, stronger effect = lower value",0.842
same,normalized growth,"S. cerevisiae deletion strains, locus YJL128C, strain PBS2, stronger effect = lower value",0.945
same,normalized growth,"S. cerevisiae deletion strains, locus YJL157C, strain FAR1, stronger effect = lower value",0.929
same,normalized growth,"S. cerevisiae deletion strains, locus YJR016C, strain ILV3, stronger effect = lower value",0.929
same,normalized growth,"S. cerevisiae deletion strains, locus YJR066W, strain TOR1 (second series), stronger effect = lower value",0.962
same,normalized growth,"S. cerevisiae deletion strains, locus YJR066W, strain TOR1, stronger effect = lower value",0.93
same,normalized growth,"S. cerevisiae deletion strains, locus YKL048C, strain ELM1, stronger effect = lower value",0.903
same,normalized growth,"S. cerevisiae deletion strains, locus YKL067W, strain YNK1, stronger effect = lower value",0.923
same,normalized growth,"S. cerevisiae deletion strains, locus YKL101W, strain HSL1, stronger effect = lower value",0.911
same,normalized growth,"S. cerevisiae deletion strains, locus YKL193C, strain SDS22, stronger effect = lower value",0.907
same,normalized growth,"S. cerevisiae deletion strains, locus YKL203C, strain TOR2, stronger effect = lower value",0.997
same,normalized growth,"S. cerevisiae deletion strains, locus YLR113W, strain HOG1, stronger effect = lower value",0.785 (active)
same,normalized growth,"S. cerevisiae deletion strains, locus YLR133W, strain CKI1, stronger effect = lower value",0.935
same,normalized growth,"S. cerevisiae deletion strains, locus YLR403W, strain SFP1, stronger effect = lower value",0.847
same,normalized growth,"S. cerevisiae deletion strains, locus YML070W, strain DAK1, stronger effect = lower value",0.909
same,normalized growth,"S. cerevisiae deletion strains, locus YMR001C, strain CDC5, stronger effect = lower value",0.916
same,normalized growth,"S. cerevisiae deletion strains, locus YMR205C, strain PFK2 (second series), stronger effect = lower value",0.886
same,normalized growth,"S. cerevisiae deletion strains, locus YMR277W, strain FCP1, stronger effect = lower value",0.919
same,normalized growth,"S. cerevisiae deletion strains, locus YNL006W, strain LST8, stronger effect = lower value",0.928
same,normalized growth,"S. cerevisiae deletion strains, locus YNL020C, strain ARK1, stronger effect = lower value",0.926
same,normalized growth,"S. cerevisiae deletion strains, locus YNL161W, strain CBK1, stronger effect = lower value",0.916
same,normalized growth,"S. cerevisiae deletion strains, locus YNL183C, strain NPR1, stronger effect = lower value",0.956
same,normalized growth,"S. cerevisiae deletion strains, locus YNL207W, strain RIO2, stronger effect = lower value",0.903
same,normalized growth,"S. cerevisiae deletion strains, locus YNL222W, strain SSU72, stronger effect = lower value",0.933
same,normalized growth,"S. cerevisiae deletion strains, locus YNL307C, strain MCK1 (second series), stronger effect = lower value",0.917
same,normalized growth,"S. cerevisiae deletion strains, locus YOL078W, strain AVO1, stronger effect = lower value",0.915
same,normalized growth,"S. cerevisiae deletion strains, locus YOL136C, strain PFK27, stronger effect = lower value",0.901
same,normalized growth,"S. cerevisiae deletion strains, locus YOR061W, strain CKA2, stronger effect = lower value",0.966
same,normalized growth,"S. cerevisiae deletion strains, locus YOR119C, strain RIO1, stronger effect = lower value",0.983
same,normalized growth,"S. cerevisiae deletion strains, locus YOR231W, strain MKK1, stronger effect = lower value",0.932
same,normalized growth,"S. cerevisiae deletion strains, locus YOR329C, strain SCD5, stronger effect = lower value",0.915
same,normalized growth,"S. cerevisiae deletion strains, locus YPL031C, strain PHO85, stronger effect = lower value",0.902
same,normalized growth,"S. cerevisiae deletion strains, locus YPL153C, strain RAD53, stronger effect = lower value",0.933
same,normalized growth,"S. cerevisiae deletion strains, locus YPL204W, strain HRR25, stronger effect = lower value",0.908
same,normalized growth,"S. cerevisiae deletion strains, locus YPL209C, strain IPL1, stronger effect = lower value",0.919
same,normalized growth,"S. cerevisiae deletion strains, locus YPL256C, strain CLN2, stronger effect = lower value",0.767 (active)
same,normalized growth,"S. cerevisiae deletion strains, locus YPR025C, strain CCL1, stronger effect = lower value",0.926
same,normalized growth,"S. cerevisiae deletion strains, locus YPR106W, strain ISR1, stronger effect = lower value",0.915
same,normalized growth,"S. cerevisiae deletion strains, locus YPR111W, strain DBF20, stronger effect = lower value",0.911
same,normalized growth,"S. cerevisiae deletion strains, strain NNK1, stronger effect = lower value",0.899
same,normalized growth,"S. cerevisiae deletion strains, strain TSCII, stronger effect = lower value",0.91
N=C(N)SCc1c(F)cccc1Cl,normalized growth,"S. cerevisiae deletion strains, locus YAL013W, strain DEP1, stronger effect = lower value",0.996
same,normalized growth,"S. cerevisiae deletion strains, locus YBR229C, strain ROT2, stronger effect = lower value",0.986
same,normalized growth,"S. cerevisiae deletion strains, locus YCL061C, strain MRC1, stronger effect = lower value",1.01
same,normalized growth,[1],0.968
same,normalized growth,"S. cerevisiae deletion strains, locus YDL134C, strain PPH21, stronger effect = lower value",1
same,normalized growth,"S. cerevisiae deletion strains, locus YDR150W, strain NUM1, stronger effect = lower value",0.984
same,normalized growth,"S. cerevisiae deletion strains, locus YEL061C, strain CIN8, stronger effect = lower value",0.98
same,normalized growth,"S. cerevisiae deletion strains, locus YGR078C, strain PAC10, stronger effect = lower value",0.989
same,normalized growth,"S. cerevisiae deletion strains, locus YGR229C, strain SMI1, stronger effect = lower value",0.998
same,normalized growth,[2],0.947
same,normalized growth,"S. cerevisiae deletion strains, locus YHR087W, strain rtc3, stronger effect = lower value",0.978
same,normalized growth,"S. cerevisiae deletion strains, locus YJR043C, strain POL32, stronger effect = lower value",0.99
same,normalized growth,"S. cerevisiae deletion strains, locus YJR075W, strain HOC1, stronger effect = lower value",0.991
same,normalized growth,"S. cerevisiae deletion strains, locus YKL190W, strain CNB1, stronger effect = lower value",0.983
same,normalized growth,"S. cerevisiae deletion strains, locus YLR039C, strain RIC1, stronger effect = lower value",0.978
same,normalized growth,"S. cerevisiae deletion strains, locus YLR058C, strain SHM2 (second series), stronger effect = lower value",0.986
same,normalized growth,"S. cerevisiae deletion strains, locus YLR085C, strain ARP6, stronger effect = lower value",0.993
same,normalized growth,"S. cerevisiae deletion strains, locus YLR262C, strain YPT6, stronger effect = lower value",0.989
same,normalized growth,"S. cerevisiae deletion strains, locus YML094W, strain GIM5, stronger effect = lower value",0.935
same,normalized growth,"S. cerevisiae deletion strains, locus YMR219W, strain ESC1, stronger effect = lower value",1
same,normalized growth,"S. cerevisiae deletion strains, locus YMR263W, strain SAP30, stronger effect = lower value",1.04
same,normalized growth,"S. cerevisiae deletion strains, locus YNL128W, strain TEP1, stronger effect = lower value",0.968
same,normalized growth,"S. cerevisiae deletion strains, locus YNL153C, strain GIM3, stronger effect = lower value",1.01
same,normalized growth,"S. cerevisiae deletion strains, locus YNL298W, strain CLA4 (second series), stronger effect = lower value",0.96
same,normalized growth,"S. cerevisiae deletion strains, locus YNL322C, strain KRE1, stronger effect = lower value",0.982
same,normalized growth,"S. cerevisiae deletion strains, locus YNR030W, strain Alg12, stronger effect = lower value",0.975
same,normalized growth,"S. cerevisiae deletion strains, locus YPL055C, strain LGE1, stronger effect = lower value",0.956
same,normalized growth,"S. cerevisiae deletion strains, locus YPL241C, strain CIN2, stronger effect = lower value",1.12
same,normalized growth,"S. cerevisiae deletion strains, locus YPR135W, strain CTF4, stronger effect = lower value",0.896
same,normalized growth,"S. cerevisiae strains, strain wild type, stronger effect = lower value",0.986
